Data as given in PubChem BioAssay AID624167 (Sanford-Burnham Center for Chemical Genomics, 2012).

Assay: Peg3 promoter luciferase inhibitors, potency, dose response, cell-based, HeLa, CREF/GAPDH counter-screen panel (AID 624167)
Settings: CREF/GAPDH counter-screens; run 2, dose range 1, at 100 µM (top of the series)

Row | SMILES | inhibition [%]
1 | CN(O)C(=S)c1ccccc1 | 14.9
2 | COc1cccc(OC)c1C(=O)Nc1cc(C)nn1-c1nc2ccccc2[nH]1 | 54.4
3 | CN(C)c1ccc(C=c2c3ccccc3n3c2cc(-c2ccccc2)[n+]3C)cc1 | 100
4 | Cc1ccc(-n2c(N)c(C(=O)Nc3c(C)n(C)n(-c4ccccc4)c3=O)c3nc4ccccc4nc32)cc1 | 81.3
5 | Nc1nonc1-n1nnc(C(=O)N/N=C/c2cc(Br)ccc2O)c1CNc1ccccc1 | 66.5
6 | CS(=O)(=O)c1ccc(-c2cn3cc(C(=O)O)ccc3n2)cc1 | 78.3
7 | O=C(/C=C/c1ccc(Cl)c([N+](=O)[O-])c1)c1ccc(O)cc1 | 99.5
8 | O=C(N/N=C/c1cc([N+](=O)[O-])ccc1O)c1ccc(COc2ccc3c(c2)CCC3)o1 | -2.8
9 | CS(=O)(=O)Nc1cccc(NC(=O)C2Cc3c(-c4cccc(F)c4)ccnc3O2)c1 (stereo not given) | 73.6
10 | COc1ccc2c(c1)c(=Cc1ccc(N(C)C)cc1)c1cc(-c3ccccc3)[n+](C)n12 | 99.9
11 | CCC(C)Cn1c(O)cc2nn(-c3nc4ccccc4s3)c(=O)c-2c1C (stereo not given) | 95.7
12 | CCOC(=O)c1c(SCCN2CCCCC2)n(-c2ccccc2)c(=S)n(-c2ccccc2)c1=O | 98
13 | NS(=O)(=O)c1ccc(CCNc2nn3c(-c4ccc(F)c(Cl)c4)cnc3s2)cc1 | 75.5
14 | Cc1cc(C(=O)Nc2cccc(C(=O)O)c2)oc1C | 92.8
15 | CN=c1sc2c(n1C)C(=O)c1ccccc1C2=O | 87.2
